# Source: PubChem (National Center for Advancing Translational Sciences (NCATS))
# The list is not random: actives were taken first. Their share in the collection is about 3.8%.
# PLK1 PBD inh = blocks phosphopeptide binding to human PLK1 polo-box domain | Plk1 PBD binding of FITC phosphopeptide, fluorescence polarization | 360,000 compounds, 2.8% hits | AID 720504 | Potency, µM, inactives show max response, negative = inhibition, most hits filed as inhibitors | P53350; note: potency is the fitted concentration of half-maximal effect; series mostly up to about 57 µM; % is set by controls: 0 for no effect and ±100 for the full control effect; nearly all actives have a fitted effect of over 65% in size
# hERG WT inh = blocks the wildtype human KCNH2 potassium channel; 340,000 compounds, 0.37% hits; U2OS, BacMam KCNH2, thallium flux FluxOr; hits give low values; Q12809; AID 720551; activity change, % at 1.84 µM;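 active = maximum activity change below -70%; inconclusive = maximum activity change between -70% and -50%; inactive = maximum activity change above -50%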; note: % is set by controls: 0 for no effect and ±100 for the full control effect
#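 U2OS cells transduced with wild-type KCNH2 virus are loaded with FluxOr dye for 45 min, and thallium flux is measured in kinetic reads before and after stimulation buffer. Rate constants are normalized to DMSO controls.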
# CBFb-RUNX1 inh = inhibitors of human CBF-beta and RUNX1 interaction. AlphaScreen CBFb-His/RUNX1-biotin binding, biochemical. Potency, µM (doses to about 59.8 µM), for inactives: at the top dose activity, negative = inhibition, actives largely listed as inhibitors. Q01196+Q13951. 230,000 tested, under 10 active. AID 1477; note: % of control where 0% means no effect
# Target sequence (Q01196 whole entry, looked up): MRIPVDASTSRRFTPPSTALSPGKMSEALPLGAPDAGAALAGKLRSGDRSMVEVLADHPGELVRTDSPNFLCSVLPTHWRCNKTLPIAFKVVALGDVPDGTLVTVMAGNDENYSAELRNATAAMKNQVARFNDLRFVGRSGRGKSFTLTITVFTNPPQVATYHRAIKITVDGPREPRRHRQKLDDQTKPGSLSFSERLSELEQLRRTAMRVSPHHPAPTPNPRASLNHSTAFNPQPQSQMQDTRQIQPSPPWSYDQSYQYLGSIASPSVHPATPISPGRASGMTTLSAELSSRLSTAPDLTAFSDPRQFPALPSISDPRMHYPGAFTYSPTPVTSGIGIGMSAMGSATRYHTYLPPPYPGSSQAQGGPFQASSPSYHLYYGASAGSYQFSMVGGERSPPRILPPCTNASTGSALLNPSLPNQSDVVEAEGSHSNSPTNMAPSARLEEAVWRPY
# Target sequence (Q13951 whole entry, looked up): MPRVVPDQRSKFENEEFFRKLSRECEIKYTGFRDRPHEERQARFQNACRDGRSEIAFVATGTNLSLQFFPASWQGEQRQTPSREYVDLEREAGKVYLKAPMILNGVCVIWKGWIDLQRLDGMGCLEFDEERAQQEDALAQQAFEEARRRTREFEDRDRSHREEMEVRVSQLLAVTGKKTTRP
#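 Inhibition was taken as any reduction in AlphaScreen signal from the CBF-beta–RUNX1 pair (His and biotin tags, 30 nM each), measured after compound (15 min) and bead (90 min) incubations at room temperature.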
# KCNH2 3.1 block = KCNH2 3.1 (human) potassium channel inhibition. U2OS KCNH2 3.1, thallium flux FluxOr; hits give low values. activity change, % (tested at about 1.8 µM). 340,000 compounds, 0.95% hits. AID 720553;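 active = maximum activity change below -70%; inconclusive = maximum activity change from -70% to -50%; inactive = maximum activity change above -50%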;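 note: thallium influx rate constant from kinetic fluorescence after stimulation buffer; % is set by controls: 0 for no effect and ±100 for the full control effect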
#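 Thallium flux via FluxOr fluorescence (Red40 quencher, 45 min loading) in U2OS cells virally expressing the KCNH2 3.1 isoform (1.77 x 10^8 /mL virus, overnight at 37 C). Rate constants from 2-min kinetic reads post-stimulation, normalised to positive and negative controls.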
# MBNL1-CUG inh = inhibitors of human MBNL1 binding to CUG repeat RNA; 280,000 compounds, 0.036% hits; AID 2675; Potency, µM (titrated, usually from 57.5 µM), without a hit: at the highest dose activity change, negative = inhibition, usual class: inhibitors; TR-FRET MBNL1-His/biotin-(CUG)12 binding, 665/545 ratio; active = well fitted inhibition curve with a large enough effect in the signal ratio, with a control signal flat, not every such curve was filed as active; inconclusive = small, poorly fitted or top-dose-only effect, or effect the other way, or a change in a side signal; inactive = no such curve, though single readings can be large or run the other way; the % refers to the signal ratio; note: potency is the fitted concentration of half-maximal effect; % is set by controls: 0 for no effect and ±100 for the full control effect
#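 MBNL1-His + Biotin-(CUG)12, cpd titration 92 nM–58 uM; Tb anti-His Ab 0.055 ng/ul, SA-XL665 5 nM (final); 60 min RT; ratiometric 665/545 nm, Ex 340 nm; normalized to buffer and full-complex controls.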
# VDR inh = vitamin D3 receptor (human) inhibition | P11473 | VDR-SRC2-3 peptide fluorescence polarization, 2 h | Potency, µM, for inactives: max response, negative = inhibition, most hits filed as inhibitors | 400,000 compounds, 0.93% hits; note: potency is the fitted concentration of half-maximal effect; % is set by controls: 0 for no effect and ±100 for the full control effect
#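 Reagent solutions, kept cold and dark, are dispensed first; compounds are then pinned in at 23 nl, plates briefly spun, and incubated 2 h at ambient temperature. Inhibition of VDR–SRC2-3 peptide binding is read by fluorescence polarization.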
# Numbers without * were called inactive; ? = inconclusive; / = no result shown. Unless noted, calls come from the whole dose curve; as a rule, active = well fitted curve in the direction sought with a large enough effect; inconclusive = small, poorly fitted or top-dose-only effect, or another doubt; inactive = no such curve, though single readings can be large; an effect the other way counts as inactive or inconclusive.
SMILES,PLK1 PBD inh,hERG WT inh,CBFb-RUNX1 inh,KCNH2 3.1 block,MBNL1-CUG inh,VDR inh
Cc1ccc(Cn2c(S(=O)(=O)O)nc3ccccc32)cc1,24µM*,2,2%,-12,-6%,?
NS(=O)(=O)c1ccc(-c2ccc(/C=C3\SC(=S)N(C4CCS(=O)(=O)C4)C3=O)o2)cc1 (stereo unspecified),5%,-1,-17%,-4,?,?
Cc1nn(C(C)(C)C)c(OC(=O)C(C)(C)C)c1Sc1ccccc1,/,/,/,/,/,-8%
CCOc1ccccc1NC(=O)c1ccc2c(c1)C(=O)N(CC(C)C)C2=O,-19%,0,/,-7,4%,?
Cc1ccc(/C=N/Nc2ccnc3cc(Cl)ccc23)c(C)c1,27µM*,9,1%,-41,-18%,-12%
COc1ccc(N(C(=O)c2ccn[nH]2)C(C(=O)NC(C)(C)C)c2ccc(F)cc2)cc1 (stereo unspecified),-6%,-11,4%,-13,-10%,-2%
C=CCNc1ncnc2c1cnn2-c1ccc(Cl)cc1,21µM*,1,4%,9,2%,?
CN(Cc1ccco1)S(=O)(=O)c1ccc(CN2C(=O)c3cccnc3C2=O)s1,27µM*,-1,/,-15,?,-4%
COc1ccc(Cn2ccnc2SCC(=O)Nc2ccc(C)cc2C)cc1,/,/,/,/,/,7%
O=NN(Cc1cccnc1)C(=O)NC1CCCCC1,27µM*,/,/,/,/,/
O=C(O)C1Nc2c(Cl)cc(Cl)cc2C2C=CCC12 (stereo unspecified),7.5µM*,6,/,1,17%,?
Cc1sc(NC(=O)CCl)c(C(=O)c2ccccc2)c1C,27µM*,-4,-5%,-33,?,?
CCN(CC)c1ccc(C=C2C(=O)OC(c3ccccc3)OC2=O)cc1 (stereo unspecified),?,-6,18%,10,9%,?
CCc1ccccc1N1CC23C=CC(O2)C(C(=O)O)C3C1=O (stereo unspecified),27µM*,-10,8%,-1,-11%,89µM*
O=C(O)CC/C(=N\NC(=O)c1ccncc1)c1ccccc1,-9%,-134*,/,-161*,-4%,-16%
COc1cccc(OC)c1C1=Nn2c(nnc2-c2ccccc2O)SC1,/,/,5%,/,/,/
COc1ccccc1CNc1nc2c(S(=O)(=O)c3ccc(C)c(C)c3)nnn2c2ccc(Cl)cc12,/,/,/,/,/,-11%
CC1(C)N([O-])C2=C(c3ccccc3C2=O)[N+](=O)C1(C)C,11µM*,-9,-2%,15,?,?
COc1ccc(CCNC(=O)c2ccc3nc(-c4ccco4)c(-c4ccco4)nc3c2)cc1OC,27µM*,-6,/,-5,?,79µM*
Cc1cc(C)c(CN2C(=O)c3ccccc3S(=O)(=O)c3ccc(C(=O)OCC4CCCO4)cc32)c(C)c1 (stereo unspecified),/,/,/,/,/,4%
NC(=O)C1CCN(C(=O)CSc2nc3ccccc3s2)CC1,?,-11,5%,-11,-5%,-17%
COc1ccccc1Cn1[nH]nnc1=S,24µM*,2,0%,11,-2%,-15%
COC(=O)c1ccc(C(=O)N(Cc2ccccc2)c2ccccc2)cc1,-12%,-12,/,0,-3%,1%
COc1ccc(F)cc1S(=O)(=O)NCCc1csc(-c2ccc(Cl)cc2)n1,/,/,/,/,/,5%
O=C(CN1C(=O)/C(=C2\SC(=S)N(CCS(=O)(=O)O)C2=O)c2ccccc21)Nc1cccc(Br)c1,6.7µM*,-2,/,8,9%,?
SMILES,PLK1 PBD inh,hERG WT inh,CBFb-RUNX1 inh,KCNH2 3.1 block,MBNL1-CUG inh,VDR inh
Cn1cccc1/C=N/NC(=O)c1ccncc1,0%,4,-1%,-10,/,8%
Oc1ccccc1C1CC(c2cccs2)=NC(c2ccc(Cl)cc2)N1 (stereo unspecified),-14%,14,8%,8,-11%,?
O=C(c1cc(Sc2ccc(Cl)cc2)nc2ccccc12)N1CCN(c2ccccn2)CC1,-14%,8,-10%,-78*,6%,-8%
Cc1ccc(CN(Cc2cccn2-c2nnc(N3CCCC3=O)s2)C(=O)Nc2ccc(F)cc2)cc1,/,/,/,/,/,7%
COc1ccc(Cn2c(SCc3ccc(C(=O)NC4CCCCC4)cc3)nc3cccnc32)cc1,/,/,/,/,/,10%
CCOC(=O)c1cc(C(=O)OCC)c(=O)[nH]c1C,-9%,1,-15%,-3,?,13%
